# MITF primary: blocks human microphthalmia-associated transcription factor | AlphaScreen MITF homodimerization, bead proximity signal | inhibition, % at 2.6 µM | 650,000 compounds, 0.91% hits; in the data active = inhibition above about 50%;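 also: 0% = vehicle wells with protein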
# FBW7 act: activators of human E3 ligase FBW7; 650,000 compounds, 0.13% hits; Q969H0; AlphaScreen FBW7–phospho-cyclin E peptide binding, activator screen; normalized activity (activation), % at 26.1 µM; AID 1259310; in the data active = normalized activity above about 1.9%;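 also: purified mutant Fbw7 with reduced substrate affinity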
# GPR151 ag: activates the human receptor GPR151 | Q8TDV0 | PathHunter beta-arrestin GPR151 cells, luminescence | activation, % at 11.2 µM | 650,000 compounds, 1% hits | AID 1508602; in the data active = activation above about 4.9%;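 also: 0% = median of compound wells and 100% = cells with positive control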
# Target sequence (Q8TDV0 whole entry, looked up): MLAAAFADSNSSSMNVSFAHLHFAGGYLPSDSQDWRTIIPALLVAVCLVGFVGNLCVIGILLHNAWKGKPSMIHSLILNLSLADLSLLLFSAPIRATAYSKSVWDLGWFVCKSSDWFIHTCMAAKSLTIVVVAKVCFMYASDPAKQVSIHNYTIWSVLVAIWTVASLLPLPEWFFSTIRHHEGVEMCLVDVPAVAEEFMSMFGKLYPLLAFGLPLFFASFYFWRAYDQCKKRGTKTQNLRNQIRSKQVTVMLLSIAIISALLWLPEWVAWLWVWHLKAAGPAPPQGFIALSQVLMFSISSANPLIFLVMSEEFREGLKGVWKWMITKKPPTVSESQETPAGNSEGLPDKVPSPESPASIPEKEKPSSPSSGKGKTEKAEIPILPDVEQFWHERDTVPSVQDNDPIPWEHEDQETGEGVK
# TEAD-YAP block: TEAD-YAP interaction inhibition | HEK-TIYL cells, TEAD-Gal4/YAP UAS-luciferase luminescence | inhibition, % at 9.12 µM | 640,000 compounds, 1.4% hits; in the data active = inhibition above about 32%;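 also: 0% = median of test compound wells and 100% = reference inhibitor wells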
# An asterisk follows results filed as active; x = no result given; ! = repeats disagree. Hits are enriched below; roughly 3.5% of the tested compounds scored in any of these assays.
SMILES,MITF primary,FBW7 act,GPR151 ag,TEAD-YAP block
O=Cc1cn(Cc2cccc([N+](=O)[O-])c2)c2ccccc12,-4.4,-0.6,-1.2,48.3*
COc1ccc(OC)c(C2=NCC(=O)Nc3c2oc2ccccc32)c1,-4.0,-0.2,0.5,51.9*
Cc1ccc(C2=NCC(=O)Nc3c2oc2ccccc32)cc1,6.9,-0.1,0.1,15.1
N/C(=N\[N+](=O)[O-])N/N=C\c1ccc(-c2ccccc2C(=O)O)o1,1.7,-0.1,1.1,14.2
Cc1ccc(N2C(=O)/C(=C\C=C\c3ccco3)C(=O)NC2=S)cc1,59.2*,-0.2,-0.5,-1.1
O=C1NC(=S)N(c2cccc(F)c2)C(=O)/C1=C/c1ccc(Br)o1,83.7*,-0.1,-1.0,4.1
Clc1ccccc1NC1=NCCS1,-2.8,0.0,-0.9,4.3
CCN1/C(=C/C=C/c2oc3ccc(-c4ccccc4)cc3[n+]2CC)Oc2ccc(-c3ccccc3)cc21 (tested in a mixture with another compound),-34.9,0.2,1.5,82.4*
Fc1ccc(CN2CCN(c3ccc(Cl)cc3)CC2)cc1,8.7,-0.1,1.6,0.4
CC(C)=CCCC1(C)C=Cc2c(O)c3c(c(CC=C(C)C)c2O1)OC12C(=CC4CC1C(C)(C)OC2(C/C=C(\C)C(N)=O)C4=O)C3=O (configuration not stated),17.0,0.1,4.9,37.7*
COc1ccc(-n2c(-c3ccncc3)nc3ccccc3c2=O)cc1,-9.5,-0.8,-0.5,-11.3
O=C1C(=O)c2ccccc2-c2ccccc21,16.3,-0.9,1.2,99.0*
CCCC(=O)c1c(O)[nH]c(=S)[nH]c1=O,-6.1,-0.1,-1.1,0.4
O=C1NC(=O)C(=Cc2ccc(OCc3cccc(C(=O)O)c3)cc2)C(=O)N1,-3.3,-0.4,-7.7,71.2*
C[C@@H](O)[C@@H]1NC(=O)[C@H]2CN(Cc3ccccn3)CCN2C1=O,11.9,-0.1,1.9,1.4
COc1ccc(N2C(=O)/C(=C/c3ccc(Br)o3)C(=O)NC2=S)cc1,60.2*,0.0,-1.0,9.2
CCOC(=O)C1(c2ccccc2)CCN(CCC(=O)Nc2ccccc2)CC1,11.4,0.0,-0.3,6.3
COc1ccc(C(=O)CN2C(=O)CN=C(c3ccc(OC)cc3)c3cc(C)sc32)cc1,18.1,0.1,-0.3,2.8
CCOc1cc(CN2CCN(CCO)CC2)ccc1OC,8.3,0.9,-0.6,5.3
O=[N+]([O-])c1cccc(CN2CCNCC2)c1,9.2,-0.1,-1.3,5.2
COc1ccc(Sc2ccc(C=C3C(=O)NC(=O)NC3=O)o2)cc1,9.1,0.0,-0.4,8.6
CC(=O)OC1CCC23C(=O)OC45CCC(C6=CC(=O)OC6)C4(C)CCC2C5CCC3(O)C1 (configuration not stated),-6.3,0.0,2.2,101.5*
COc1ccc(CN2CCNCC2)cc1Br,10.1,-0.1,-0.6,18.6
C=CCOC(=O)C1C2NC(=S)NC1(C)Oc1ccccc12 (configuration not stated),-0.2,-0.3,-0.4,36.0*
CN1CCN(Cc2ccccc2[N+](=O)[O-])CC1,46.8,0.0,-0.2,9.3
SMILES,MITF primary,FBW7 act,GPR151 ag,TEAD-YAP block
CCC1/C=C/C=C/C[C@H](C)[C@@H](O)[C@](C)(O)C(=O)[C@@H](C)[C@H](O)[C@@H](C)C(=O)[C@H](C)[C@@H](O)[C@H](C)/C=C/C(=O)OC2[C@@H](C)C(CC1)OC1(CC[C@@H](C)C(C[C@H](C)O)O1)[C@@H]2C (some centres not stated),-1.0,-0.1,3.9,94.1*
COc1ccc(-n2c(/C=C/c3ccccc3)nc3ccccc3c2=O)cc1,-2.6,-0.1,0.6,6.7
Cc1c2oc3c(C)ccc(C(=O)N[C@@H]4C(=O)N[C@H](C(C)C)C(=O)N5CCC[C@H]5C(=O)N(C)CC(=O)N(C)[C@@H](C(C)C)C(=O)O[C@@H]4C)c3nc-2c(C(=O)N[C@@H]2C(=O)N[C@H](C(C)C)C(=O)N3CC(=O)C[C@H]3C(=O)N(C)CC(=O)N(C)[C@@H](C(C)C)C(=O)O[C@@H]2C)c(N)c1=O,3.8,0.0,-1.3,94.5*
C[C@@H]1C[C@@H]([C@H](O)CC2CC(=O)NC(=O)C2)C(=O)[C@@H](C)C1,-9.0,0.5,-2.7,98.0*
COc1ccccc1-n1c(/C=C/c2ccc(N(C)C)cc2)nc2ccccc2c1=O,-15.6,2.3*,0.3,-12.1
Cc1cnc(C)c(-c2cccc3c2OC(CNC(=O)C2C(C)(C)C2(C)C)C3)n1 (configuration not stated),1.3,-0.2,0.4,4.6
CCOP(=S)(/C(C#N)=C(\O)Cc1ccccc1)c1ccccc1 (configuration not stated),-5.8,-0.1,0.3,5.2
CCCCc1nc2ccccc2c(=O)n1-c1ccccc1O,12.3,0.4,-0.6,11.4
O=C1OC(c2cncc(Br)c2)=N/C1=C\c1cccs1,3.6,0.1,-1.2,-0.3
Cc1cccc(CN2CCN(Cc3cccc(C)c3O)CC2)c1O,9.1,-0.2,0.3,2.3
CC1=C(O)C(=O)C=C2C1=CC=C1[C@@]2(C)CC[C@@]2(C)[C@@H]3C[C@](C)(C(=O)O)CC[C@]3(C)CC[C@]12C,-13.2,0.0,-0.7,42.8*
COc1cccc(CN2CCN(C(=O)Cc3cccs3)[C@@H](C)C2)c1,2.5,0.1,-0.1,18.4
O=C1CC(=O)N(Cc2ccc(F)cc2)C(=O)N1,17.5,0.2,-0.8,0.2
O=C(c1ccc2c(c1)ncn2-c1ccc(OCc2ccccc2)cc1)N1CCC2(CC1)OCCO2,-1.6,0.0,2.2,41.8*
NC(=O)C1CCN(/C=C2\C(=O)NC(=O)N(Cc3ccco3)C2=O)CC1,58.0*,0.0,-0.6,11.7
CCC(C)N1CCN(C(=O)COc2cccc(C)c2)CC1 (configuration not stated),44.0,-0.2,1.7,-10.1
COc1cc(C=C2C(=O)NC(=S)NC2=O)ccc1OCc1cccc(C(=O)O)c1,-20.0,-0.1,-7.8,85.0*
COc1cc(/C([O-])=N/c2c[n+](CCc3ccccc3)no2)cc(OC)c1OC,-1.0,-0.1,-1.6,-1.2
O=C1NC(=S)NC(=O)C1=Cc1cc2c(cc1[N+](=O)[O-])OCO2,86.3*,-1.1,0.4,-1.3
COc1ccc(N2C(=O)/C(=C\c3ccc(C)o3)C(=O)NC2=S)cc1,-2.9,-0.1,-1.3,-2.0
Cc1cc(C=C(C#N)C#N)c(C)n1C1CCCC1,13.9,1.4,1.0,-13.7
COc1ccc(CN2CCNCC2CCO)c(C)c1C (configuration not stated),-0.9,-0.1,4.4,1.7
COc1ccccc1-n1c(/C=C/c2ccc([N+](=O)[O-])cc2)nc2ccccc2c1=O,-14.9,0.1,-1.2,15.9
Cc1cc([N+](=O)[O-])c2ccccc2[n+]1[O-],-6.7,-0.3,-1.8,91.7*
COc1ccccc1/C=C1\CCCc2c(-c3ccccc3)cc(-c3ccccc3)[n+](C)c21,14.4,0.0,2.2,94.9*
COc1ccc(OC)c(C2=NCC(=O)Nc3c2oc2ccc(Cl)cc32)c1,10.9,0.1,3.2,58.6*
N/C(=N\[N+](=O)[O-])N/N=C/c1ccc(O)c(O)c1,87.1*,0.5,-4.7,-5.3
CCOC(=O)C1=C(C)OC(N)=C(C#N)C12C(=O)Nc1ccc(F)cc12 (configuration not stated),9.7,0.3,-0.8,11.8
COc1ccc2c(c1)[nH]c1c(C)nccc12,-8.5,-0.1,-0.1,85.5*!
